Pf apPOL block – Pf-apPOL inhibitors, biochemical, fluorescence; AID 1794808, 2022; Plasmodium falciparum apicoplast DNA polymerase (apPOL); actives 0.25% (n = 210,000); Recombinant Pf-apPOL, molecular beacon fluorescence, 1.5 h; inhibition, % at 10 µM
mHTT CaM bind – mutant huntingtin-calmodulin interaction inhibitors – biochemical, AlphaScreen, primary screen | actives 3.6% (n = 190,000) | P42858 | inhibition, % at 15 µM | AID 1671202, 2021 | AlphaScreen His-mHTT/GST-CaM binding, luminescence
Target sequence (P42858 whole entry, looked up, change not shown): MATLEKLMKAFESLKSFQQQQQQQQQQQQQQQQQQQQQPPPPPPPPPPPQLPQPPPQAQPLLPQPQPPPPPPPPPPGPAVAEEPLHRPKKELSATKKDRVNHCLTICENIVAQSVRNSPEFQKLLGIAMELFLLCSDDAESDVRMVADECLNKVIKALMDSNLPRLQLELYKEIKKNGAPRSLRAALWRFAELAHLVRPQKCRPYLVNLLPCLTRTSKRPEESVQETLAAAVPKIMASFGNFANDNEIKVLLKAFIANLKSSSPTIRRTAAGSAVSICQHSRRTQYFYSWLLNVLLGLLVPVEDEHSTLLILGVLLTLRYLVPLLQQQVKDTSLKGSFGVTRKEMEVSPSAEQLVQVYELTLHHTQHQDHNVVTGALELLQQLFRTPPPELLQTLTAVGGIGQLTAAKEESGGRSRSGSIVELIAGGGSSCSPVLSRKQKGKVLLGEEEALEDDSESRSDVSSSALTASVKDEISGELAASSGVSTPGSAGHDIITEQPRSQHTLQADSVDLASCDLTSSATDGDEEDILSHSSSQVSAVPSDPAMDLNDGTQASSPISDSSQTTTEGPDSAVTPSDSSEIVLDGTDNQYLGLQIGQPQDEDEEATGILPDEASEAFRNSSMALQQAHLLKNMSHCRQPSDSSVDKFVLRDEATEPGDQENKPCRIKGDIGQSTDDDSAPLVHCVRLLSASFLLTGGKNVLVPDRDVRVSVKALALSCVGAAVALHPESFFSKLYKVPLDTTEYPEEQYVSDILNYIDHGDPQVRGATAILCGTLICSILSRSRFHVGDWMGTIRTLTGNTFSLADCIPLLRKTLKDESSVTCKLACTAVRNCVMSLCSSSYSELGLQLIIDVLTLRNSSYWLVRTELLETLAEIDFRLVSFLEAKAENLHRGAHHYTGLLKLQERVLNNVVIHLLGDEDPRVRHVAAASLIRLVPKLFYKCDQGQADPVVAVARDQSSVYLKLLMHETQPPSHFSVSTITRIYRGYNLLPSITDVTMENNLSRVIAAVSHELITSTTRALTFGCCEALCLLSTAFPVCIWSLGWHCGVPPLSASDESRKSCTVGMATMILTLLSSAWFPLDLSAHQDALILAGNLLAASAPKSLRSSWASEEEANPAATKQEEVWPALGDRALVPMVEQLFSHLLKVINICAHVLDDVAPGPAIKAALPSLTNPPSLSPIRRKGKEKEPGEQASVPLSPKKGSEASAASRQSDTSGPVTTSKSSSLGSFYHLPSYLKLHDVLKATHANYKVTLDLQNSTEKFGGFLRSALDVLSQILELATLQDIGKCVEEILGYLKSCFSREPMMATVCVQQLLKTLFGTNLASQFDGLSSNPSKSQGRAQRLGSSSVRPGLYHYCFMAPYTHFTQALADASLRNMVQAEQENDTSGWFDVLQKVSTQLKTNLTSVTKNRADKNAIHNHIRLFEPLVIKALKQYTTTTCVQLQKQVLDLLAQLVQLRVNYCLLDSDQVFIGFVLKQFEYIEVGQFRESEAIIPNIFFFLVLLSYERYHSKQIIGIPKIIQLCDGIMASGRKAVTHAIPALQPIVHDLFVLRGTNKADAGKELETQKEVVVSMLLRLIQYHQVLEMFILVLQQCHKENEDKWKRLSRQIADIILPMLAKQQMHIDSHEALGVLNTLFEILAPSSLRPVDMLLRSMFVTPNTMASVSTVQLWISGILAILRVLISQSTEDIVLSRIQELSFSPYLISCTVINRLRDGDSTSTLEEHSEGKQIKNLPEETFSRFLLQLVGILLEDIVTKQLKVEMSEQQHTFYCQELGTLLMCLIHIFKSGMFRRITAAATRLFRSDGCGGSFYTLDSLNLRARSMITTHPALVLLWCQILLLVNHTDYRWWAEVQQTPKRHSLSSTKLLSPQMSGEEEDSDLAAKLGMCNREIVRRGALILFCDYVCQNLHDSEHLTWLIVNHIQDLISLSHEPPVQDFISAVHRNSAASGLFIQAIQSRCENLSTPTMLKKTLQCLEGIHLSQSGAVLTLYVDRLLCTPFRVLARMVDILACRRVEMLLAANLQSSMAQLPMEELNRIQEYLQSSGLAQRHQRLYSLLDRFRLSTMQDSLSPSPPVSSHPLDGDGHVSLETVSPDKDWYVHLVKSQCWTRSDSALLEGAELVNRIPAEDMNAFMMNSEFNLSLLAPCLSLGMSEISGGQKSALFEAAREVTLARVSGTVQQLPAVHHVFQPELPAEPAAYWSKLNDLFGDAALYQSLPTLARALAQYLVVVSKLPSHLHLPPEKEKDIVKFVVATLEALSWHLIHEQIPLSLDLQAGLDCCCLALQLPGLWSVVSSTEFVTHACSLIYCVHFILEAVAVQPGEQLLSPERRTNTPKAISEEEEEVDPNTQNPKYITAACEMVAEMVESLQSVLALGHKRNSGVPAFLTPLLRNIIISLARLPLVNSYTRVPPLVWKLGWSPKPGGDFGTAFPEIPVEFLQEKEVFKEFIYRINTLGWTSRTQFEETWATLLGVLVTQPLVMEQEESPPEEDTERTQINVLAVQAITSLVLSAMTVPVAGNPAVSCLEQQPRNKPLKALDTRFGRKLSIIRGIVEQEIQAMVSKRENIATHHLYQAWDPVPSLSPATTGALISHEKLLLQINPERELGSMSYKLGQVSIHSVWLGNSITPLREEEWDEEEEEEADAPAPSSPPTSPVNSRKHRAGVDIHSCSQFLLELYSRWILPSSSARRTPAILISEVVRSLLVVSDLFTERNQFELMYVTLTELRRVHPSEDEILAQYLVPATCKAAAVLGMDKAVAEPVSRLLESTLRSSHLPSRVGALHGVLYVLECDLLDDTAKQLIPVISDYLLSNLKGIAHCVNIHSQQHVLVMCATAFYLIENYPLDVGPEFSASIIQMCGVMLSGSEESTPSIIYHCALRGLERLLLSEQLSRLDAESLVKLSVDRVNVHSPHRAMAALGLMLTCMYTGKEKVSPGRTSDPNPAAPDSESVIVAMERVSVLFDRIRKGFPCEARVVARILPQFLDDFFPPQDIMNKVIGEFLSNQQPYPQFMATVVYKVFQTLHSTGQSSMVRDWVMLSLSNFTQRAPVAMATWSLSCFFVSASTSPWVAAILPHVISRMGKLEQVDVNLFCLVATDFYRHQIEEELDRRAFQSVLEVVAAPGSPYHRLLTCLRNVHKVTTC
A number is an active result; – = inactive; · = not tested or not shown; ! = not confirmed by another sample. Rows were chosen to be rich in hits. Some 3.5% of all compounds tested hit in one or more screens of this group. Cut-off read from the data, not from the text of the source: active = inhibition above about 50%; inactive = the rest.

SMILES	Pf apPOL block	mHTT CaM bind
CCn1cc2c3c(cccc31)CN(C(=O)c1cccc(F)c1)CC2	–	–
Cc1ccc(CCNC(=O)c2ccc3c(c2)NC(=O)C2CCCCN32)cc1 (stereo not given)	–	–
Cc1cc(C)c2[nH]c3c(c2c1)CC(NC(=O)C1CCCO1)CC3 (stereo not given)	–	53.8
Brc1ccccc1CN1CCSCC1	–	–
CCOc1ccc(-c2csc(NC(=O)c3cncc(Br)c3)n2)cc1	–	–
FC(F)(F)c1ccc(-n2cncn2)nc1	–	·
O=C(O)CCNCc1ccccc1	–	–
CC1(C)Cc2c(sc3nc(Nc4ccccc4)n(N)c(=O)c23)CO1	–	53
CCOC(=O)Cc1csc(NC(=O)CSc2ccccn2)n1	–	·
Cc1ccc(N2C(=O)/C(=C\c3ccc(N(C)C)cc3)S(=O)(=O)C2c2ccccc2)cc1 (stereo not given)	–	–
Fc1cc(F)cc(CN2CCc3nc(Nc4ccc5c(c4)OCO5)ncc3C2)c1	–	73.0
CCNc1nc(NC(C)C)nc(OCCNS(=O)(=O)c2cc(C)ccc2C)n1	–	–
Oc1ccccc1-c1cc(-c2ccccc2F)[nH]n1	–	·
CC1CCN(C(=O)C2CCCN(c3cn[nH]c(=O)c3)C2)CC1 (stereo not given)	–	–
N=C1S/C(=C\c2cc3c(cc2Cl)OCO3)C(=O)N1c1nccs1	–	–
COc1cc(/C=C2\C(=O)ON=C2C)cc(Cl)c1OCc1ccc(F)cc1	–	74
CCCN(C)Cc1nc2nc(C)cc(N3CCCCCC3)n2n1	–	–
O=C(Nc1ccccc1F)C1CCN(c2ncnc3c2nc2n3CCCCC2)CC1	96	–
O=C(Nc1cccc(-c2ccc(N3CCOCC3)nn2)c1)c1ccc2nsnc2c1	–	–
Cc1ccc(C(=O)Nc2ccc3c(N4CCOCC4)ncnc3c2)cc1	–	–
CN(CC(O)COCc1ccccc1)C1CCCCC1 (stereo not given)	–	–
COc1cc(C2CC(=O)Nc3n[nH]c(C)c32)ccc1OCc1cccc(C)c1 (stereo not given)	–	–
Cc1ccccc1CNC(=O)C1CCc2nc(N3CCN(C(=O)C(C)C)CC3)sc2C1 (stereo not given)	–	–
Cc1c(Cl)cccc1NC(=O)N1CCC(n2cnc3ccccc3c2=O)CC1	–	–
O=C(NCCc1ccc(Cl)cc1)C1CC(=O)N(c2ccc(F)c(Cl)c2)C1 (stereo not given)	–	–
SMILES	Pf apPOL block	mHTT CaM bind
COc1ccccc1-c1nc(C2CCN(C(=O)c3ccc(F)c(Cl)c3)CC2)no1	–	92.2
Cc1[nH]c2ccccc2c1-c1csc(-c2ccncc2)n1	–	70!
C=CCn1cnc2c1c(=O)n(CC(C)C)c(=O)n2-c1ccc(Cl)cc1	–	–
CCNC(=O)N1CC(c2nc(-c3ccc(F)cc3)no2)C2(CCOCC2)C1 (stereo not given)	–	–
CCOc1ccc(C(Nc2ccccn2)c2ccc3ccc(C)nc3c2O)cc1C (stereo not given)	–	75
Cc1cc(NC(=O)c2ccccc2Cl)n(-c2ncnc3c2cnn3-c2ccccc2)n1	–	–
CC(C)C1C(=O)N(Cc2cn(CC3CCCCC3)nn2)CCS(=O)(=O)N1Cc1ccc(-c2ccc(F)nc2)cc1 (stereo not given)	–	–
COc1ccccc1N(CC(=O)NCc1ccco1)S(C)(=O)=O	–	–
CCCC1Nc2c(C(=O)O)ccc([N+](=O)[O-])c2C2C=CCC12 (stereo not given)	–	–
COc1ccc(CN2CCCC2c2cc(C)on2)c(OC)c1 (stereo not given)	–	–
Cc1cc2c(cc(C(=O)N3CCN(C)CC3)n2Cc2cccc(F)c2)s1	–	56
Cc1ccc(S(=O)(=O)N2CCC(c3noc(-c4ccccc4C)n3)CC2)cc1F	–	–
COc1cc(C2C(C#N)=C(N)Oc3n[nH]c(-c4ccc(Cl)s4)c32)ccc1O (stereo not given)	–	60
COc1ccc([C@H]2C[C@H](O)[C@@H](n3cc(C4CC4)nn3)CN2Cc2cccs2)cc1	–	94.0
O=[N+]([O-])c1ccc(S(=O)(=O)N2CCCCCC2)cc1	–	–
COc1ccc(Cl)cc1S(=O)(=O)NCC(c1cccn1C)N1CCCC1 (stereo not given)	–	–
Cc1ccc(S(=O)(=O)Nc2cccc3ccc(-n4nc(C)cc4C)nc23)cc1	60	–
O=C(Cc1ccc(F)cc1)Nc1nnc(-c2ccc3c(c2)CCCC3)o1	–	–
O=C(CNc1ccccc1Cl)c1ccccc1	–	100.2
O=C(Nc1cc(C2CC2)nn1-c1nc(-c2ccccc2)cc(=O)[nH]1)c1cc(C2CC2)on1	–	–
Cc1cccc2c3c([nH]c12)CCC(NC(=O)CC(C)C)C3 (stereo not given)	–	–
Cc1ccc(NC(=O)Cn2[nH]c3c(cnc4ccc(F)cc43)c2=O)cc1C	–	–
Cc1cc(S(=O)c2cc(C)cc(C(C)(C)C)c2O)c(O)c(C(C)(C)C)c1	·	72
CC(=O)NC(c1ccc(Cl)cc1)c1cc([N+](=O)[O-])c2cccnc2c1O (stereo not given)	–	100.0
Cc1ccc(NC(=O)CCN2CCN(C/C=C/c3ccccc3)CC2)cc1	–	–
SMILES	Pf apPOL block	mHTT CaM bind
COc1ccc(Nc2ncc3c(n2)CCN(Cc2ccccc2OC)C3)cc1	–	–
CCCN(CCC)C(=O)CSc1nc2n[nH]c(C)c2c(=N)n1-c1ccc(OCC)cc1	–	–
CCOC(=O)C1CCCN(C(=O)c2cnn(-c3cccc(F)c3)c2C(F)(F)F)C1 (stereo not given)	–	–
CCOCCCNC(=O)c1nc(-c2cccc(F)c2)n2c1CCCCC2	–	–
Cc1ccc(-n2ncc3c(=O)n(NC(=O)COc4ccc(Cl)cc4Cl)cnc32)cc1	–	–
Cc1n[nH]c(C)c1S(=O)(=O)N1CCC(C(=O)N2CCCC(C)C2)CC1 (stereo not given)	–	–
O=C(Nc1nccs1)c1c[nH]c2ccc(F)cc2c1=O	–	–
COc1nc(Nc2cc(Cl)ccc2OC)nc(OC)n1	–	–
O=C1c2ccccc2-c2onc3c(N4CCOCC4)cc(Nc4ccc(F)cc4)c1c23	–	63.0
O=C(Nc1ccccc1)c1ccccc1OCC1C[N+]23CCO[B-]2(OCC3)O1 (stereo not given)	–	–
Cc1ccc2nc(NC(=O)c3ccc(NC(=O)C4CCCO4)cc3)sc2c1 (stereo not given)	–	–
CCn1nc(-c2ccc(OC)cc2F)cc1C(=O)N1CCCCC1	–	–
COc1ccc(C2NC(=O)NC(C)=C2C(=O)Nc2ccc(F)c(F)c2)cc1OC (stereo not given)	65!	–
O=C(Nc1ccccc1F)N1CCC2(CC1)Nc1cc(F)ccc1-n1cccc12	–	–
CCCC12CN3CC(CCC)(CN(C1)C3c1cccc([N+](=O)[O-])c1)C2=O (stereo not given)	–	–
CSc1ccc(C(Nc2ccccn2)c2ccc3cccnc3c2O)cc1 (stereo not given)	–	99.0
Cc1c(C(=O)Nc2cc(Cl)c(Cl)cc2Cl)oc2ccccc12	–	–
C=C(C)COc1ccc(-c2[nH]ncc2Oc2ccccc2OCC)c(O)c1	–	66.5
CCc1cc(-c2[nH]ncc2-c2ccc([N+](=O)[O-])cc2)c(O)cc1OC	–	95
O=[N+]([O-])C(/C=C(\Cl)[N+](=O)[O-])=C1N(c2ccccc2)CCN1c1ccccc1	–	–
OCCN1CCN(C(c2cccs2)c2ccc3cccnc3c2O)CC1 (stereo not given)	96	100
Cc1ccc(CN2CCOCC2)cc1	–	–
CS(=O)(=O)N(CC(=O)N1CCCCC1)c1cc(Cl)ccc1Cl	–	–
O=C1[C@H](Cc2ccccc2)NC/C=C\C[C@@H](c2ccc(Cl)cc2)N1Cc1ccccc1	–	93
CCC(=O)Nc1cccc(NC(=O)c2sc3ccccc3c2Cl)c1	–	56.0
O=C(NCc1ccccc1Cl)C1CCN(c2cnn(Cc3ccccc3)c(=O)c2)CC1	–	–
Cc1c(C(=O)NC2CCCC2)sc2nc(C(C)C)cn12	–	–

Compound activity from PubChem BioAssay.
